The values below come from PubChem BioAssay (NCI).

Where “and” joins values, the source holds several entries; their conditions need not be identical. Identical values can stand only once. This is part of a sample that, as a whole, favours compounds with a hit. Of some 83,000 tested, about 20% had one in any assay.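 A percent growth of 40 corresponds to 60% growth inhibition; 0 means no net growth; -100 means all cells died. Active threshold: below 10.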 Calls of active or inactive are those of the source.

The test system of the first assay is MCF7 breast. As to the kind of experiment: NCI-60 one-dose screen, 48 h (100 = growth as untreated, 0 = no growth, -100 = all killed). As to conditions: 10 µM. Here is the method: Growth inhibition of the MCF7 human tumor cell line is measured as a screen for anti-cancer activity. Cells are grown in 96 well plates and exposed to the test compound for 48 hours. Compounds are tested at a single concentration, which is 10^-5 M for most compounds. The reported endpoint is percent growth (GI% or GIPRCNT), where numbers from 0 - 100% represent growth inhibition, and numbers from -100% - 0 represent cell death. For example, a value of 40 represents 60% growth inhibition. A value of 0 means no net growth occurred over the course of the experiment. A value of -40 indicates 40% of cells at the beginning of the experiment died by the end of the experiment. A value of -100 means all cells are dead at the end of the experiment.
NCI-60 Human Tumor Cell Lines Screen was performed using the standard one-dose NCI protocol, which is described in more detail at https://dtp.cancer.gov/discovery_development/nci-60/default.htm.
Compounds with GIPRCNT values below 10 were considered active. Activity score was based on GIPRCNT using the following formula: […]
Score is 0 for GIPRCNT values of 100 or above, 50 for GIPRCNT values of 0, and 100 for GIPRCNT values of -100.
Consider `CC1CCC2(OC1)OC1C(O)C3C4CCC5CC(OC6OC(CO)C(OC7OC(CO)C(O)C(OC8OCC(O)C(O)C8O)C7OC7OC(CO)C(O)C(OC8OC(CO)C(O)C(O)C8O)C7O)C(O)C6O)C(O)CC5(C)C4CCC3(C)C1C2C` (stereo not given), for which the growth was -34% (active).

As to `COc1cc2c(c(OC)c1OC)-c1ccc(O)c(=O)cc1[C@@H](NC(C)=O)CC2`, the growth was 7.81% (active).

Staying with this assay, now noted: 10 µM unless noted.
Regarding `[Cl][Hg][c]1ccc(Cl)s1`, the growth was -37.1% (active). Same read-out and setting: the same measure for `COc1cc([C@@H]2c3cc4c(c(O)c3C[C@H]3COC(=O)[C@@H]32)OCO4)cc(OC)c1OC`: 8.86% (active).

In the case of `O=[N+]([O-])c1ccc(N(CCO)CCO)c2c1no[n+]2[O-]`, the growth is 6.05% (active). For `O=c1[nH]c2ccccc2n1C1CCN(CCCC(c2ccc(F)cc2)c2ccc(F)cc2)CC1`, the growth was 65% (inactive) and 6.06% (active). As for `Cc1cc(C(C)(C)c2ccc(O)c(C)c2)ccc1O`, the growth is 119% (inactive).

`C=NCC#N`: the growth is 109% (inactive) and 92.1% (inactive). Regarding `CC(C)c1cc([N+](=O)[O-])cc([N+](=O)[O-])c1O`, the growth is 93.3% (inactive). Turning to `COC12c3c(C)cc(O)c4c(=O)occ(c34)C(=O)C1C13COC(=O)c4c(O)cc(C)c(c41)C(=O)C2C3OC(C)=O` (stereo not given), the growth was 89.5% (inactive). As for `CC[C@@H](C)[C@@H]1NC(=O)C(NC(=O)C(CC(C)C)N(C)C(=O)C2CCCN2C(=O)C(C)O)C(C)OC(=O)C(Cc2ccc(OC)cc2)N(C)C(=O)C2CCCN2C(=O)C(CC(C)C)NC(=O)C(C)C(=O)C(C(C)C)OC(=O)C[C@H]1O` (stereo not given in full), the growth is -27.7% (active). On to `CC/C(=C/c1ccc(OC)cc1)[N+](=O)[O-]`, for which the growth is -41.5% (active). For the compound `COC(=O)C1C(O)C(C)C(O)C(C)/C=C\C=C(C)C(=O)Nc2c(C)c(OC(C)=O)c3c(c2O)C(=O)C(C)=C2OCOC(=C23)C(C)=CC(C)(O)C(O)C(C)C1O` (stereo not given), the growth was 93.6% (inactive). As to `CC[C@@]1(O)C[C@H](OC2CC(N(C)C)C(O)C(C)O2)c2c(cc3c(c2O)C(=O)c2c(O)ccc(O)c2C3=O)[C@H]1C(=O)OC` (stereo not given in full), the growth is -39.6% (active).

As for `NC(Cc1ccccc1)c1ccccc1` (stereo not given), the growth is 97.5% (inactive) and 97% (inactive). The same measure, in the same setting: then `COc1cc(/C=C\[N+](=O)[O-])ccc1O`, with 9.85% (active) and 23.9% (inactive).

In the case of `Cc1cc(C)c(C[N+](C)(C)C)c(C)c1C`, the growth is -10.7% (active). As for `COc1ccc(/C=C\[N+](=O)[O-])cc1OC`, the growth is 12.6% (inactive) and 16.4% (inactive).

Consider `NC(=O)c1cc([N+](=O)[O-])c(Cl)c([N+](=O)[O-])c1`, for which the growth is 22.3% (inactive). Regarding `CN(C)CC1(N)C(=O)NC(=O)NC1=O`, the growth was 90.9% (inactive). Consider `O=[N+]([O-])c1ccc(Br)c([N+](=O)[O-])c1`, for which the growth was 52.5% (inactive). As to `COc1cc([N+](=O)[O-])c2ncccc2c1[N+](=O)[O-]`, the growth is 23.3% (inactive). As for `COc1ccccc1/C=C/[N+](=O)[O-]`, the growth is 28.8% (inactive).

Turning to `N#CCc1ccccc1`, the growth is 97.7% (inactive). `CS(=N)(=O)CCC(N)C(=O)O` (stereo not given): the growth is 101% (inactive). For `COc1cc(/C=C/[N+](=O)[O-])cc(OC)c1OC`, the growth is 6.55% (active).

On to `O=C(O)c1cc(Cc2ccc(O)c(C(=O)O)c2)ccc1O` (tested in a mixture with another compound), for which the growth is 46.4% (inactive).

Consider `CCOC(=O)c1[nH]cnc1/N=N/N(C)N`, for which the growth is 69.3% [100 µM] (inactive) and -85.5% [100 µM] (active). Turning to `S=C=NCCc1ccccc1`, the growth was 20.3% (inactive). Regarding `COC(C(=O)C(O)C(C)O)C1Cc2cc3cc(OC4CC(OC(C)=O)C(OC5CC(O)C(OC)C(C)O5)C(C)O4)cc(O)c3c(O)c2C(=O)C1OC1CC(OC2CC(OC3CC(C)(O)C(OC(=O)C(C)C)C(C)O3)C(O)C(C)O2)C(O)C(C)O1` (stereo not given), the growth was 1.47% (active). On to `NNc1ccccc1`, for which the growth was 86.8% (inactive).

Take `O=[N+]([O-])/C=C/c1ccc(Cl)cc1[N+](=O)[O-]`: the growth was -69.2% (active). As to `C[C@H]1CC[C@@]2(NC1)O[C@H]1C[C@H]3[C@@H]4CC[C@H]5C[C@@H](O)CC[C@]5(C)[C@H]4CC[C@]3(C)[C@H]1[C@@H]2C`, the growth was 29.5% [100 µM] (inactive) and 25.5% [100 µM] (inactive). For the compound `O=[N+]([O-])c1ccc(N2CCOCC2)c2c1no[n+]2[O-]`, the growth is 13.7% (inactive). On to `COS(=O)(=O)c1ccccc1`, for which the growth is 99.5% (inactive).

Regarding `CCOP(=O)(OCC)/C(C#N)=C/c1ccc(Br)cc1`, the growth is 92% (inactive). As for `O=C1C(=O)c2ccccc2-c2ccccc21`, the growth is -66.4% (active). For `CC(Cc1ccc2c(c1)OCO2)NN` (stereo not given), the growth is 91.2% (inactive).

The assay is the same for the next values; noted with them: 100 µM.
For `CC1CCC2(OC1)OC1C(O)C3C4CCC5CC(OC6OC(CO)C(OC7OC(CO)C(O)C(OC8OCC(O)C(O)C8O)C7OC7OC(CO)C(O)C(OC8OC(CO)C(O)C(O)C8O)C7O)C(O)C6O)C(O)CC5(C)C4CCC3(C)C1C2C` (stereo not given), the growth is -84.7% (active) and -85.4% (active).

Turning to `COc1cc2c(c(OC)c1OC)-c1ccc(O)c(=O)cc1[C@@H](NC(C)=O)CC2`, the growth is -47.9% (active).
